Measured values: PubChem BioAssay AID686999 (Broad Institute, 2013)
Measured potencies and affinities stand elsewhere. Inconclusive results are not listed.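 Rule for the calls: active = active in every separate test run, each with half-maximal potency at or under twice its top valid dose; inconclusive = the separate test runs give conflicting calls; inactive = inactive in every test run, including signal rising instead.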

Test: Cryptococcus growth inhibition by alamar blue – cell lysis, cherry-picks, replicate tests, mechanism study for C. neoformans antifungal project, dose response (AID 686999)
Conditions: 72 h; series mostly up to 35 µM; activity change, negative = inhibition: at the top concentration

Activity change, negative = inhibition, inactive:
COc1ccc(CNC(=S)NCc2ccc(OC(C)C)cc2)cc1 13.2%
CC(C)CC1(C)N=C(c2ccccc2)C(=S)N1 (stereo unspecified) 24.5%
COC(=O)C1=C(C)N(Cc2ccccc2)C(=S)N[C@H]1c1cccc(F)c1 9.11%
O=C(NC(=S)Nc1cccc(F)c1)c1cccc([N+](=O)[O-])c1 19.7%
COc1ccc(NC(=S)NCc2ccc(Cl)cc2)c(OC)c1 5.43%
S=C(Nc1ccc(Cl)cc1Cl)Nc1ccccc1Oc1ccccc1 9.91%
O=C(NC(=S)NCC1COc2ccccc2O1)c1ccc(Cl)cc1 (stereo unspecified) 22% [at 46 µM]
Cc1ccc(C(=O)NC(=S)Nc2ccc(N3CCOCC3)cc2)cc1 7.95%
Fc1ccccc1NC(=S)NN(Cc1ccccc1)c1ccccc1 13.9%
COC(=O)C1=C(C)N(Cc2ccc(F)cc2)C(=S)NC1c1cccc(Cl)c1 (stereo unspecified) 3.12%
O=C(NC(=S)Nc1ccc(Br)cc1)C1CCC1 18.4%
COc1ccc(C(=O)NC(=S)Nc2ccccc2N2CCCCC2)cc1[N+](=O)[O-] 9.23%
CCc1nc(N2CCCCC2C)c2oc3ccccc3c2n1 (stereo unspecified) 14%
COC(=O)C1=C(C)N(CC(C)C)C(=S)NC1c1ccc(F)cc1 (stereo unspecified) -6.25% [at 42 µM]
S=C(NCCCc1ccccc1)Nc1ccccc1 22.7%
COc1cccc(NC(=S)N2CCC(Cc3ccccc3)CC2)c1 -12.5%
S=C(NCc1ccccc1)NCC1COc2ccccc2O1 (stereo unspecified) 13.4%
CCOC(=O)NC(=S)Nc1ccc(C(C)(C)C)cc1Br -0.187%
O=C(NC(=S)Nc1cc(Cl)ccc1N1CCOCC1)c1ccccc1[N+](=O)[O-] 26.6%
COc1cccc(NC(=S)NC(=O)Cc2ccc(Cl)cc2)c1 5.7%
O=C(NC(=S)Nc1ccccc1N1CCOCC1)c1cccc([N+](=O)[O-])c1 3.65%
